Screens (PubChem BioAssay)
Sampled rows, rich in hits. Any-hit rate of the full collection: about 3.9%.
Bead autofluor = flagged as autofluorescent in microsphere protease counterscreen; fluorescence intensity (test concentration not listed); AID 624483; 360,000 tested, 3.1% active; compound autofluorescence counterscreen, microsphere flow cytometry; hits give high values; in the data active = fluorescence intensity above about 16000; inconclusive = no clear call, values can overlap the other calls
Anthrax LF prot = inhibitors of Bacillus anthracis lethal factor protease | inhibition, % at 10 µM | multiplex microsphere protease cleavage assay, LF | 360,000 tested, 0.12% active | P15917; note: plate controls were buffer without enzyme for full effect and enzyme alone for no effect
SARS 3CLpro inh-1 = SARS-CoV 3CLpro protease inhibition; P0C6X7; recombinant SARS-CoV 3CLpro, quenched FRET peptide cleavage; inhibition, % at 6 µM; 290,000 tested, 0.14% active; in the data active = inhibition above about 12%
BoNT-F LC inh = blocks Botulinum neurotoxin F light chain protease. Multiplex microsphere protease cleavage assay, flow cytometry. inhibition, % at 10 µM. 360,000 tested, 0.22% active. AID 588497; in the data active = inhibition above about 35%, passing the limit was not always enough; inconclusive = no clear call, values can overlap the other calls; note: plate controls were buffer without enzyme for full effect and enzyme alone for no effect
CCHFV vOTU inh = blocks the CCHF virus ovarian tumor domain protease. CCHFV vOTU protease, Pep-AMC fluorescence. inhibition, % at 11.5 µM. 370,000 tested, 0.55% active; in the data active = inhibition above about 30%; note: 0% = vehicle wells with enzyme and 100% = no enzyme wells
BoNT A protease = blocks Botulinum neurotoxin A light chain protease; multiplex microsphere protease substrate cleavage, flow cytometry; inhibition, % at 10 µM; 360,000 tested, 0.17% active; AID 588499; note: plate controls were buffer without enzyme for full effect and enzyme alone for no effect
SARS 3CLpro inh-2 = confirmation of SARS coronavirus 3C-like protease inhibitors; shares compounds with SARS 3CLpro inh-1; QFRET protease activity assay, 3CLpro; inhibition, % at 6 µM; 380 tested, 36% active; AID 1879; in the data active = inhibition above about 13%
* = called active by the depositor; u = inconclusive; x = no result given. Cut-off read from the data, not from the text of the source, unless noted: active = inhibition above about 30%; inconclusive = no clear call, values can overlap the other calls; inactive = below that.

SMILES	Bead autofluor	Anthrax LF prot	SARS 3CLpro inh-1	BoNT-F LC inh	CCHFV vOTU inh	BoNT A protease	SARS 3CLpro inh-2
COc1cc2c(cc1OC)C(c1cc(Br)ccc1F)N(C(=O)CCl)CC2 (centres undefined)	4316	0	22*	u	-15	1	34*
O=Cc1c(C(=O)O)n(CC(=O)O)c2ccccc12	2485	-1	13*	-6	6	-1	-1
CCCCCCCCN1C(=O)[C@@H](CC(=O)N2CCC(c3ccccc3)CC2)C[C@@]2(C(=O)OC)C1=C[C@H](COCc1ccccc1)O[C@@H]2C	x	x	x	x	18	x	x
COc1ccc(OC)c(NC=C2C(=O)OC(C)(C)OC2=O)c1	2896	0	-4	2	3	0	x
COc1ccc(NC(=O)N(Cc2ccc3c(c2)OCO3)C2CC(=O)N(c3ccc(OC)cc3)C2=O)cc1 (centres undefined)	8367	-8	-2	-4	-8	-2	x
N#Cc1ccc(CSc2nnc(NC(=O)c3ccc4ncsc4c3)s2)cc1	4624	-2	13*	-20	4	-3	43*
C=CCN1C(C(=O)OC)CN(Cc2cn(Cc3ccc(Cl)cc3)nn2)CCS1(=O)=O (centres undefined)	x	x	x	x	1	x	x
COc1ccc(C2O[C@@H](C)[C@@H]3C(=O)N4CCc5c([nH]c6ccccc56)[C@@H]4C[C@@H]3N2C)cc1 (some centres undefined)	x	x	x	x	-10	x	x
CCOc1c(OC(C)=O)ccc(/C=C/c2ccc3cccc(OC(C)=O)c3n2)c1[N+](=O)[O-]	8238	-1	2	-8	x	-1	x
Cc1cccc(N2C(N)=C(C#N)C(C#N)(C#N)C2c2ccccc2)c1 (centres undefined)	2850	-4	14*	-8	18	-1	4
CCCn1nnc(NC(=O)COc2ccc(C3CCCCC3)cc2)n1	7844	-4	14*	4	-7	0	1
NC(=O)C12NC(Cc3ccccc31)c1ccccc12 (centres undefined)	x	x	x	x	0	x	x
CCc1ccc(S(=O)(=O)/N=C2\C=C(Nc3ccc(C(=O)O)cc3)C(=O)c3ccccc32)cc1	4391	-4	17*	3	112*	-1	11
O=C(Nc1ccc(NC(=S)NC(=O)c2ccccc2Cl)cc1)c1cccc(Cl)c1	2948	-10	16*	-5	2	0	4
C/C(=N\NC(=O)c1ccc(Cl)c(Cl)c1)c1cccc(NC(=O)C(C)C)c1	4518	-1	23*	-2	11	0	-1
c1ccc(OCCCCn2cnc3ccccc32)cc1	2853	-10	1	-3	13	0	x
CC1(C)NC(=O)N(CCCOc2ccc3c(c2)CCC3)C1=O	10934	2	3	-4	-2	0	x
CC(C)(C)c1ccc(C(=O)Nc2ccc(S(=O)(=O)Nc3cnc4ccccc4n3)cc2)cc1	4117	-9	14*	u	10	2	8
CC(=O)Nc1ccc(N(C(=O)Cn2nnc3ccccc32)C(C(=O)NC2CCCC2)c2ccc(O)c(O)c2)cc1 (centres undefined)	3547	6	20*	-1	7	-2	25*
CNc1oc(-c2ccc(Cl)cc2)nc1P(=O)(c1ccccc1)c1ccccc1	4594	0	13*	-7	22	-2	-1
C#CCNC(=O)C[C@H]1C[C@@]2(C(=O)OCC)CCCC3=C2N(CCC3)C1=O	x	x	x	x	-4	x	x
CS(=O)(=O)N1CCC[C@]2(CC[C@@H](CCC#N)O2)C1	x	x	x	x	0	x	x
COc1ccc(N(Cc2cc3ccccc3[nH]c2=O)S(=O)(=O)c2ccc(OC)cc2)cc1	5727	-2	16*	-3	5	0	6
C=CC[C@@H](CC(=O)N[C@@H](CO)Cc1ccccc1)C(=O)N[C@H](COC(=O)[C@H](CC=C)CC(=O)OC(C)(C)C)Cc1c[nH]c2ccccc12	4293	-4	x	1	25	0	x
O=C(CCNC(=O)Cn1cnc2ccccc2c1=O)NCC1CCCO1 (centres undefined)	5634	-2	17*	-4	-11	-2	-3
SMILES	Bead autofluor	Anthrax LF prot	SARS 3CLpro inh-1	BoNT-F LC inh	CCHFV vOTU inh	BoNT A protease	SARS 3CLpro inh-2
CC(C)NC(=O)CN1CCN(c2ncccn2)CC1	10503	0	12*	-14	4	0	1
CCCCCCCCN1C(=O)[C@@H](CC(=O)N2CCCC2)C[C@@]2(C(=O)OC)C1=C[C@H](COCc1ccccc1)O[C@@H]2C	x	x	x	x	16	x	x
O=c1[nH]c(C2CCN(S(=O)(=O)c3ccccc3F)CC2)nc2c1nnn2Cc1ccc(OC(F)(F)F)cc1	4340	-4	13*	-2	15	1	7
C=CCN1[C@H](CO)[C@H](c2ccc(Br)cc2)[C@@H]1C#N	x	x	x	x	9	x	x
COc1ccccc1-c1cccc2[nH]c3c(c12)CCN1C(=O)[C@H]2[C@H](C)ON(C)[C@H]2C[C@@H]31	x	x	x	x	-99	x	x
O=C(CCl)N(CCc1ccccc1)CCc1ccccc1	4640	-2	16*	1	8	-1	24*
O=C(Nc1nc(-c2ccccc2)cs1)c1cccc([N+](=O)[O-])c1C(=O)O	2073	-1	16*	-5	1	0	28*
Cc1ccc(C(=O)O)cc1NC(=S)NC(=O)c1ccc(COc2ccccc2)cc1	5453	-2	16*	10	1	2	13*
FC(F)(F)c1ccccc1CN1CCN(Cc2ccccc2)CC1	5772	-8	4	-7	2	0	x
Cc1ccc(C(=O)c2c3ccc([N+](=O)[O-])cc3[n+]([O-])n2CCC(N)=O)cc1	x	x	12*	x	12	x	12
O=C(Cc1ccccc1[N+](=O)[O-])Nc1ccc2c(c1)OCCO2	2455	1	5	-5	5	0	x
C#CCN1CC(N(C)CCOC(=O)c2cccs2)CS1(=O)=O (centres undefined)	x	x	x	x	-3	x	x
COCCNC(=O)C(c1cccc(OC)c1)N(Cc1cccs1)C(=O)Cn1nnc2ccccc21 (centres undefined)	3572	-3	32*	-17	9	0	35*
O=[N+]([O-])c1ccc(/C=N/n2c(COc3ccccc3)n[nH]c2=S)cc1	5892	-2	3	-7	2	0	x
S=C(c1ccc(-c2ccccc2Cl)o1)N1CCCCC1	2492	-1	27*	-1	3	1	-7
CCc1ccccc1-c1cc(C(=O)OC)c2n(c1=O)CCC2	x	x	x	x	-3	x	x
CCN(CC)C(=O)CSc1nnc(COc2ccc(OC)cc2)n1N	3228	-6	1	6	15	-1	x
O=C(O)COc1ccc(Br)cc1C(c1c(C(=O)O)[nH]c2ccccc12)c1c(C(=O)O)[nH]c2ccccc12	3836	5	13*	31	x	2	16*
CCCCOCC1CN(CCCC)S(=O)(=O)c2c(Oc3ccc(C(C)C)cc3)cccc2O1 (centres undefined)	x	x	x	x	1	x	x
CCCCCc1c2c(cc(O)c1C(=O)O)OC(=O)c1c(cc(OC)cc1C(=O)CCCC)O2	5489	-3	15*	2	x	0	9
Cc1cc(C(=O)CCl)c(C)n1-c1cccc([N+](=O)[O-])c1	3292	-2	20*	0	2	-1	60*
